High-throughput results: PubChem, National Center for Advancing Translational Sciences (NCATS)
ATXN viability: cell viability loss in ATXN counter-screen; 0.49% of 400,000 active; AID 651635; Potency, µM (doses to about 56.7 µM), usual class: cytotoxic; S2 cells (HEK-293 line with an ATXN2-luciferase reporter) viability, CellTiter-Fluor protease fluorescence, 24 h; note: nearly all actives have a fitted effect of over 40% in size
ATXN2 expr inh: reduces ATXN2 reporter expression in HEK-293 cells. HEK-293 ATXN2-luciferase reporter, luminescence, 24 h. Potency, µM (highest dose often 57 µM), usual class: inhibitors. 0.72% of 360,000 active; note: nearly all actives have a fitted effect of over 55% in size
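ATXN2-luciferase reporter cells (luciferase flanked by upstream and downstream ATXN2 gene portions) were treated 24 h at 37 °C with compounds at up to 57 uM. SteadyGlo luminescence gave expression; GF-AFC fluorescence gave viability.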
PINK1 expr mod: modulators of PINK1 expression. PINK1 immunofluorescence, high-content cytometry, 24 h. Potency, µM (series often up to 76.6 µM), actives largely listed as activators. 0.2% of 410,000 active. AID 624263; active = well fitted activation curve with a large enough effect; inconclusive = small, poorly fitted or top-dose-only effect; cell line not stated here; note: nearly all actives have a fitted effect of over 65% in size
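Compound titrations (5 concentrations, 24 h) on a stable cell line; DMSO and CCCP controls. Endpoint: fixed-cell PINK1 immunofluorescence with mitochondrial, cell and nuclear markers, scanned by microplate cytometer.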
IL1B secr inh: inflammasome signaling inhibition, IL-1 beta readout; THP-1 LPS/ATP IL-1B secretion, AlphaLISA, 16 h; active compounds read low; activity change, % at 57.5 µM; 4.7% of 360,000 active; AID 743279; in the data active = activity change below about -50%; inconclusive = mostly about -30% to -49%
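THP-1 cells pretreated 1 hr with compounds (up to 57.5 uM final), then stimulated with LPS (250 ng/mL final) plus ATP (1.25 mM final); secreted IL-1B measured by AlphaLISA after 16 hr, decreased signal indicating inhibition.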
SW480 rereplic: induces DNA re-replication in SW480 colon adenocarcinoma cells. SW480 DNA re-replication, Hoechst DNA content imaging, 48 h. Potency, µM (highest dose often 46.1 µM), actives largely listed as activators. 1.8% of 340,000 active; note: nearly all actives have a fitted effect of over 55% in size
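Cells (250 per well) received 23 nL compound or DMSO by pin tool and were kept 48 hr at 37 C, 5% CO2. Nuclei were then stained with Hoechst for 40 min and scanned for DNA content.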
MCF10A rereplic: DNA re-replication induction in MCF 10a cells; MCF 10A DNA re-replication, Hoechst nuclear intensity, 48 h; Potency, µM (highest dose often 46.1 µM), actives largely listed as activators; 2.9% of 350,000 active; AID 624296; note: nearly all actives have a fitted effect of over 50% in size
Hits are given with their value; [ ] = remark or other dose. The list is not random: actives were taken first. Their share in the collection is about 7.1%. Unless noted, calls come from the whole dose curve; as a rule, active = well fitted curve in the direction sought with a large enough effect; inconclusive = small, poorly fitted or top-dose-only effect, or another doubt; inactive = no such curve, though single readings can be large; an effect the other way counts as inactive or inconclusive.

What do the screens show for `CCN(CC)c1ccc2c(C)c(CN3CCOCC3)c(=O)oc2c1`?
ATXN2 expr inh: inactive; PINK1 expr mod: inactive; IL1B secr inh: inactive; SW480 rereplic: 21µM; MCF10A rereplic: 5.8µM

Results for CCN(CCCNC(=O)c1cc2c(-c3cccc(OC)c3)nn(C)c2s1)Cc1ccccc1 ?
ATXN viability: inconclusive; ATXN2 expr inh: inconclusive; PINK1 expr mod: inactive; IL1B secr inh: -84; SW480 rereplic: inconclusive; MCF10A rereplic: inconclusive

What do the screens show for `Oc1ccccc1Nc1nc(NCC2CCCO2)c2ccccc2n1` (stereo unspecified)?
ATXN viability: inconclusive; ATXN2 expr inh: inconclusive; PINK1 expr mod: inactive; IL1B secr inh: -109; SW480 rereplic: inactive; MCF10A rereplic: inconclusive

What do the screens show for `COc1ccc(/C=N/NC(=O)c2[nH]nc3c2CCc2ccccc2-3)cc1OC`?
ATXN viability: inconclusive; ATXN2 expr inh: inactive; PINK1 expr mod: inactive; IL1B secr inh: inactive; SW480 rereplic: inconclusive; MCF10A rereplic: 5.2µM

How did O=C(O)CN=C(NS(=O)(=O)c1ccc(Cl)cc1)c1ccc(F)cc1 do in these assays?
ATXN viability: inactive; ATXN2 expr inh: inactive; PINK1 expr mod: inactive; IL1B secr inh: inactive; SW480 rereplic: inactive; MCF10A rereplic: inactive

How did Cc1cc(C)c2cc(CN(CCN3CCCC3)C(=O)Nc3ccc(F)cc3)c(=O)[nH]c2c1 do in these assays?
ATXN viability: inactive; ATXN2 expr inh: inactive; PINK1 expr mod: inactive; IL1B secr inh: -80; SW480 rereplic: inactive; MCF10A rereplic: inactive

Results for COc1ccc(C=CC(=O)c2cc(O)ccc2O)cc1 ?
ATXN viability: inactive; ATXN2 expr inh: inactive; PINK1 expr mod: inactive; IL1B secr inh: inconclusive; SW480 rereplic: inconclusive; MCF10A rereplic: inconclusive

What do the screens show for `Cc1ccc(C(=O)/C=C/c2cn(CC(O)CN3CCCCCC3)c3ccccc23)cc1` (stereo unspecified)?
ATXN viability: inconclusive; ATXN2 expr inh: inactive; PINK1 expr mod: inactive

What do the screens show for `CCOc1cc(C(=S)N2CCOCC2)ccc1OS(=O)(=O)c1ccc(OC)cc1`?
ATXN viability: inactive; ATXN2 expr inh: inactive; PINK1 expr mod: inactive; IL1B secr inh: inactive; SW480 rereplic: inactive; MCF10A rereplic: inactive

Results for O=C(CNC(=O)c1cccc(F)c1)N/N=C/c1ccc([N+](=O)[O-])s1 ?
ATXN viability: inconclusive; PINK1 expr mod: inconclusive; IL1B secr inh: inactive; SW480 rereplic: 18µM; MCF10A rereplic: inconclusive

How did CCS(=O)(=O)c1ncc(N(Cc2ccco2)Cc2sccc2C)c(C(=O)Nc2cc(C)ccc2C)n1 do in these assays?
ATXN viability: inactive; ATXN2 expr inh: inactive; PINK1 expr mod: inactive

How did CCCCC(CC)CNC(=O)c1ccc2c(=O)n(CCOC)c(=O)[nH]c2c1 (stereo unspecified) do in these assays?
ATXN viability: inactive; ATXN2 expr inh: inactive; PINK1 expr mod: inactive

Results for N[C@@H](CC(=O)N1CCn2c(nnc2C(F)(F)F)C1)Cc1cc(F)c(F)cc1F ?
ATXN2 expr inh: inactive

How did O=C(/C=C/c1ccc(-c2ccc(F)cc2)o1)N1CCCC1 do in these assays?
ATXN viability: inactive; ATXN2 expr inh: inactive; PINK1 expr mod: inactive; IL1B secr inh: -75.4; SW480 rereplic: inactive; MCF10A rereplic: inactive

How did O=C(NCC(c1cccs1)S(=O)(=O)c1cccs1)c1ccc(F)c(F)c1 (stereo unspecified) do in these assays?
ATXN viability: inconclusive; ATXN2 expr inh: inactive; PINK1 expr mod: inactive

How did O=C(C1CCCN(Cc2nc(-c3ccc(Cl)cc3)no2)C1)N1CCOCC1 (stereo unspecified) do in these assays?
ATXN viability: inactive; ATXN2 expr inh: inactive[11.3 µM]; PINK1 expr mod: inactive; IL1B secr inh: -83; SW480 rereplic: inactive; MCF10A rereplic: inactive

How did CCOC(=O)c1[nH]c2ccc(Br)cc2c1NC(=O)CCN1CCC(C(=O)OCC)CC1 do in these assays?
ATXN viability: inactive; ATXN2 expr inh: inactive; PINK1 expr mod: inactive; IL1B secr inh: -64; SW480 rereplic: inconclusive; MCF10A rereplic: 26µM

What do the screens show for `COc1cc(/C=C/C(=O)c2ccccc2O)cc(OC)c1OC`?
ATXN viability: inactive; ATXN2 expr inh: inactive; PINK1 expr mod: inactive; IL1B secr inh: -98; SW480 rereplic: inconclusive; MCF10A rereplic: inconclusive

Results for COc1cc(/C=N/NC(=O)c2cc(-c3cccn3C)n[nH]2)cc(OC)c1OC ?
ATXN viability: inactive; ATXN2 expr inh: inactive; PINK1 expr mod: inactive; IL1B secr inh: -85.3; SW480 rereplic: inactive; MCF10A rereplic: inactive

What do the screens show for `CCCc1cc(=O)[nH]c(Nc2ccc(O)cc2C)n1`?
ATXN viability: inactive; ATXN2 expr inh: inactive; PINK1 expr mod: inactive

What do the screens show for `COc1cccc(NC(=O)Nc2ccc3nsnc3c2)c1`?
ATXN viability: inconclusive; ATXN2 expr inh: inactive; PINK1 expr mod: inactive; IL1B secr inh: -56; SW480 rereplic: inactive; MCF10A rereplic: inactive

What do the screens show for `Cc1cc(NC(=O)Nc2ccccc2F)ccc1Br`?
ATXN viability: inactive; ATXN2 expr inh: inactive; PINK1 expr mod: inactive; IL1B secr inh: -50; SW480 rereplic: inconclusive; MCF10A rereplic: 18µM

Results for C[C@H](CO)N1C[C@H](C)[C@@H](CN(C)S(=O)(=O)c2ccc(F)cc2)Oc2c(NC(=O)NC3CCCCC3)cccc2C1=O ?
ATXN viability: inconclusive; ATXN2 expr inh: inactive; PINK1 expr mod: inactive; IL1B secr inh: -56; SW480 rereplic: inactive[9.22 µM]; MCF10A rereplic: inactive

Results for COC(=O)C1=C(C)NC(COC(N)=O)=C(C(=O)OC(C)C)C1c1cccc(Cl)c1Cl (stereo unspecified) ?
ATXN viability: inconclusive; ATXN2 expr inh: inactive

Results for COC(=O)C1=C(C)NC2=C(C(=O)c3ccccc32)C1c1cccc(OC)c1 (stereo unspecified) ?
ATXN viability: inactive; PINK1 expr mod: inactive; IL1B secr inh: inactive; SW480 rereplic: inactive; MCF10A rereplic: inconclusive

Results for Cc1nnc(SCC(=O)NC(=O)Nc2ccc3c(c2)OCCO3)s1 ?
ATXN viability: inactive; ATXN2 expr inh: inactive; PINK1 expr mod: inactive; IL1B secr inh: inactive; SW480 rereplic: inactive; MCF10A rereplic: inactive

What do the screens show for `CC(C)(C)[N+]([O-])=Cc1ccc(S(=O)(=O)O)cc1S(=O)(=O)O`?
ATXN2 expr inh: inactive

How did Cc1ccc(S(=O)(=O)Nc2cc3c(cc2C)n(C)c(=O)c(=O)n3C)cc1 do in these assays?
ATXN viability: inactive; ATXN2 expr inh: inactive; PINK1 expr mod: inactive

What do the screens show for `CCC(=O)N/C(N)=N/c1nc(C)c2cc(C)c(C)cc2n1`?
ATXN viability: inactive; ATXN2 expr inh: inactive; PINK1 expr mod: inactive; SW480 rereplic: inconclusive; MCF10A rereplic: inactive
